# Records with an inconclusive call do not appear. Entries that show only a call come without a potency. Calls of active or inactive are those of the source. Calls come from the whole dose curve; as a rule, active = well fitted inhibition curve with a large enough effect; inconclusive = small, poorly fitted or top-dose-only effect, or effect the other way; inactive = flat fitted curve, though single readings scatter.
# Molecular target: Pyruvate kinase (Leishmania mexicana) (UniProt Q27686)
# Assay: Confirmation Assay for Inhibitors of Leishmania Mexicana Pyruvate Kinase (LmPK): for Probe SAR
# Conditions: purified LmPK, ATP generation, Kinase-Glo luminescence; series mostly up to 57.5 µM
# Summary of the method: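 Coupled luminescent assay: ATP produced by LmPK (0.1 nM) from ADP (0.1 mM, ~10-fold below Km) and PEP (0.5 mM, at Km) after 1 h RT, detected with Kinase-Glo. Data scaled between no-enzyme and uninhibited controls.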
# Potency is the fitted concentration of half-maximal effect.
# Chain of Pyruvate kinase (Leishmania mexicana) (Q27686 whole entry, looked up): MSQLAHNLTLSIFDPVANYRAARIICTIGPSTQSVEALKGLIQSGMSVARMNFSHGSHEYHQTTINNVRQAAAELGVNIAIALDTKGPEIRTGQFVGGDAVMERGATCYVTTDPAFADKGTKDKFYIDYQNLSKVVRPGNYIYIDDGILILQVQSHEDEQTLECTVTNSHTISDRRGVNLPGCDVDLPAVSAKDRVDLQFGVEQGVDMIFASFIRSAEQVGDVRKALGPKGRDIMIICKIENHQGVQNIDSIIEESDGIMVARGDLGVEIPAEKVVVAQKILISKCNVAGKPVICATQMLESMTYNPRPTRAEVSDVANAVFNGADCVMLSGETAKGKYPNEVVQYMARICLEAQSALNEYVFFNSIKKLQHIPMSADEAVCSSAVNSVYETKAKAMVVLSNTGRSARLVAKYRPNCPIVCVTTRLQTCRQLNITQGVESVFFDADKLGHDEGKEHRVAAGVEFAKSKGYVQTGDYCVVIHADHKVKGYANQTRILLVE
row,SMILES,Potency
1,Cc1ccc(-c2nc3ccccn3c2Nc2ccc(F)cc2)o1,inactive
2,Cc1ccc(NS(=O)(=O)c2ccc(Cl)cc2)cc1C,inactive
3,Cc1cc(C)c2c(=O)cc(C3C(=O)c4ccccc4C3=O)[nH]c2c1,inactive
4,Cc1ccc(N2C(=O)c3ccccc3C2=O)c(C)c1,inactive
5,Cc1ccc(Nc2c(-c3ccsc3)nc3cccc(C)n23)cc1,inactive
6,Cc1cc(C)c2[nH]c(C3C(=O)c4ccccc4C3=O)cc(=O)c2c1,inactive
7,O=C1NS(=O)(=O)c2cc(Cl)ccc21,inactive
8,COc1ccc(OC2=NS(=O)(=O)c3ccccc32)cc1,4.31 µM (active)
9,O=C1CCc2cc(S(=O)(=O)Nc3cccc(-c4ccccc4)c3)ccc2N1,inactive
10,O=S1(=O)N=C(Oc2cccc(-c3ccccc3)c2)c2ccccc21,3.26 µM (active)
11,Cc1ccc(C)c(OC2=NS(=O)(=O)c3ccccc32)c1,2.59 µM (active)
12,O=C1CCc2cc(S(=O)(=O)Nc3ccc(-c4ccccc4)cc3)ccc2N1,inactive
13,Cc1ccc(NS(=O)(=O)c2cccc(F)c2)cc1C,inactive
14,O=S1(=O)N=C(OCc2ccccc2)c2ccccc21,inactive
15,COc1cccc2ccc(C3C(=O)c4ccccc4C3=O)nc12,inactive
16,Cc1ccc(-c2nc3ccccn3c2Nc2ccccc2C)o1,inactive
17,N#Cc1ccccc1OC1=NS(=O)(=O)c2ccccc21,5.8 µM (active)
18,COc1ccc(NS(=O)(=O)c2ccccc2C(=O)O)cc1,inactive
19,Cn1c2cc(S(C)=O)sc2c2cnn(Cc3cccc(N)c3)c(=O)c21 (stereo not given),inactive
20,CCCCN1C(=O)c2ccccc2C1=O,inactive
21,Cc1ccccc1OC1=NS(=O)(=O)c2ccccc21,4.43 µM (active)
22,Cc1cc(=O)oc2cc(SC3=NS(=O)(=O)c4ccccc43)ccc12,1.83 µM (active)
23,COc1ccc(-c2nc3ccccn3c2Nc2ccccc2C)cc1,inactive
24,Cc1cc(C)c2nc(C3C(=O)c4ccccc4C3=O)ccc2c1,inactive
25,Cc1ccc(NS(=O)(=O)c2cc3c(cc2/C=C/c2ccccc2)NC(=O)CO3)cc1C,inactive
26,O=C1NS(=O)(=O)C(c2ccccc2)C1c1ccccc1 (stereo not given),inactive
27,Cc1ccc(NS(=O)(=O)c2cccc(C(=O)O)c2)cc1C,inactive
28,O=C1c2ccccc2C(=O)N1c1cccc2cccnc12,inactive
29,O=C1c2ccccc2C(=O)C1c1nccc2ccccc12,18.3 µM (active)
30,Cc1ccc(NS(=O)(=O)c2ccc(-c3ccccc3)cc2)cc1C,inactive

# From PubChem BioAssay AID2561 (National Center for Advancing Translational Sciences (NCATS), 2010)
